# “And” between values parts separate entries of the source, which are not always exact repeats. Equal values may be shown once. Results filed as inconclusive are left out. The source made the active and inactive calls. Calls come from the whole dose curve; as a rule, active = well fitted cell-killing curve with a large enough effect in the repeat runs; inconclusive = weak or mixed curves, or effect the other way; inactive = flat fitted curve, though single readings scatter.
# Assay: qHTS assay to identify small molecule antagonists of the constitutive androstane receptor (CAR) signaling pathway - cell viability counter screen (AID 1224837); note: nearly all actives have a fitted effect of over 45% in size
# Details: HepG2-CYP2B6-hCAR viability, CellTiter-Fluor, 23 h, co-treated with 50 nM CITCO; series mostly up to 92.4 µM; activity change, negative = cytotoxicity: at the top concentration
# Description: National Center for Advancing Translational Sciences [NCATS]
# NIH Chemical Genomics Center [NCGC]
# U.S. Environmental Protection Agency [EPA]
# National Institutes of Environmental Health Sciences [NIEHS]
# National Toxicology Program [NTP]
# U.S. Food and Drug Administration [FDA]
# The constitutive androstane receptor (CAR) is a nuclear receptor which regulates multiple drug metabolizing enzymes (DMEs) and transporters. Activating CAR will generally increase the transcription and subsequent translation of CYP2B6 and CYP3A4. These two DMEs represent about 50% of the drug metabolizing potential in the body. When CAR is deactivated, the metabolizing potential in the body will decrease, subsequently increasing the toxicity in the body or lowering the therapeutic potential of a pro-drug. Recently, there have also been studies performed indicating CARs role in energy metabolism and cancer therapy. Therefore, inhibiting CARs activity could have a potential effect on diabetes and cancer. Identifying environmental toxins and compounds which modulate CAR, through the use of the Tox21 10K compound collection, will be an important step in determining the toxicity and potential therapeutic effects these factors will have on the human body. To differentiate true CAR antagonists from cytotoxic substances, the assay is multiplexed with a cell viability assay.
# Tox21 Assay Protocol Summary:
# A double-stable (hCAR and CYP2B6-2.2kb) transfected cell line, derived from human hepatoma (HepG2) cells, was utilized for the duration of the quantitative high-throughput screens. The HepG2-CYP2B6-hCAR cells were dispensed at 2500 cells/4 uL/well in 1536-well white solid bottom plates using a Multidrop Combi. After the assay plates were incubated at 37 C/5% CO2 for 4 hrs, 23 nL of compounds at 15 concentrations (from 5-48 columns) or positive control (from 1 to 4 columns) were transferred to the assay plates using a Pintool station. One uL of CITCO (final concentration = 50 nM) was added, using a Flying Reagent Dispenser, inside each well. After a 23 hr incubation period at 37 C/5% CO2, 1 uL of CellTiter-Fluor reagent was added into each well of the assay plates using a Flying Reagent Dispenser. The fluorescence intensity in the plates was then measured using a ViewLux plate reader.
# % is set by controls: 0 for no effect and ±100 for the full control effect; potency is the fitted concentration of half-maximal effect.
SMILES,"activity change, negative = cytotoxicity",Potency
O=C(O)c1c(Cl)cccc1Cl,2.24% (inactive),–
CCCCCCCCNC(C)C(O)c1ccc(SC(C)C)cc1 (stereo not given),–,29.8 µM (active)
CCCCCCC[N+](CC)(CC)CCCCc1ccc(Cl)cc1,-21.6% [at 42.5 µM] (inactive),–
CC1=NC(C)OC1C (stereo not given),-2.28% (inactive),–
Cc1cccc(CN2CCN(C(c3ccccc3)c3ccc(Cl)cc3)CC2)c1 (stereo not given),11% [at 42.5 µM] (inactive),–
CCC(CN)=C(c1ccccc1)c1ccccc1,2.43% [at 42.5 µM] (inactive),–
CCCCCOC(=O)CCCC,3.25% (inactive),–
CCCCCCCCCCCC[N+](C)(C)CCCCCCCCCCCC,–,24.3 µM (active)
CCN(C(=O)N(CC)c1ccccc1)c1ccccc1,0.526% (inactive),–
CCCCCCCCCCCCCCCC(=O)OC[C@H](O)[C@H]1OC(=O)C(O)=C1O,2% (inactive),–
O=[N+]([O-])c1cc([N+](=O)[O-])c2ccc(S(=O)(=O)O)cc2c1O,–,24.2 µM (active)
CC(C)(C)NC(=O)[C@@H]1C[C@@H]2CCCC[C@@H]2CN1C[C@@H](O)[C@H](Cc1ccccc1)NC(=O)[C@H](CC(N)=O)NC(=O)c1ccc2ccccc2n1,–,24.7 µM (active)
NNC(=O)c1cccc(C(=O)NN)c1,-2.52% (inactive),–
CO[Si](CCCNc1ccccc1)(OC)OC,12.7% (inactive),–
N=C1C=CC(=C(c2ccc(N)cc2)c2ccc(N)cc2)C=C1,–,27.3 µM (active)
CCC(Cl)C(Cl)C(Cl)CC(Cl)C(Cl)C(C)Cl (stereo not given),0.244% (inactive),–
CCN(Cc1cccnc1)C(=O)c1cccc(Cl)c1[C@]1(C)C(=O)N(Cc2ccc(OC)cc2OC)c2ccc(Cl)cc21,-26.3% (inactive),–
CCc1oc2ccccc2c1C(=O)c1cc(Br)c(O)c(Br)c1,0.866% [at 42.5 µM] (inactive),–
CCCCC(CC)COP(=O)(O)OCC(CC)CCCC (stereo not given),–,inactive
O=C1Cc2cc(CCN3CCN(c4nsc5ccccc45)CC3)c(Cl)cc2N1,-1.57% [at 42.5 µM] (inactive),–

SMILES,"activity change, negative = cytotoxicity",Potency
N#CSc1ccc(N)c([N+](=O)[O-])c1,–,43.5 µM (active)
CC[C@H](c1ccc(O)cc1)[C@@H](CC)c1ccc(O)cc1,–,inactive
Clc1ccc2nsnc2c1NC1=NCCN1,-0.942% [at 42.5 µM] (inactive),–
CC(=O)SC[C@@H](Cc1ccccc1)C(=O)NCC(=O)OCc1ccccc1,-2.09% [at 42.5 µM] (inactive),–
Oc1cc2ccccc2c2ccccc12,–,13.7 µM (active)
Clc1ccc(C(Cn2ccnc2)OCc2ccc(Sc3ccccc3)cc2)c(Cl)c1 (stereo not given),0.465% [at 42.5 µM] (inactive),–
c1cc(C(c2ccc(OCC3CO3)cc2)c2ccc(OCC3CO3)cc2)ccc1OCC1CO1 (stereo not given),-14% (inactive),–
CCN(CC)CCNC(=O)c1c(C)[nH]c(/C=C2\C(=O)Nc3ccc(F)cc32)c1C,–,10.6 µM (active)
Fc1ccc(C(c2ccc(F)cc2)N2CCN(C/C=C/c3ccccc3)CC2)cc1,-19.5% [at 42.5 µM] (inactive),–
CCCC(c1cc(C(C)(C)C)c(O)cc1C)c1cc(C(C)(C)C)c(O)cc1C,–,31 µM (active)
CC(C)OC(=O)c1cc2c(OCC(O)CNC(C)(C)C)cccc2[nH]1 (stereo not given),-14% [at 42.5 µM] (inactive),–
CCC1OCC(COc2ccc(Oc3ccccc3)cc2)O1 (stereo not given),-12.6% (inactive),–
CCCCN1CCCC[C@H]1C(=O)Nc1c(C)cccc1C,-15.6% [at 42.5 µM] (inactive),–
C=CC(=O)OCC(CO)(COC(=O)C=C)COC(=O)C=C,–,9.72 µM (active) and 24.3 µM (active)
O=S1(=O)CC(Cl)(Cl)C(Cl)(Cl)C1,–,8.63 µM (active)
O=C(NOCC1CC1)c1ccc(F)c(F)c1Nc1ccc(I)cc1Cl,-27.7% [at 42.5 µM] (inactive),–
N/C(=N\N=C\c1ccc(Cl)cc1)N/N=C/c1ccc(Cl)cc1,3.94% [at 42.5 µM] (inactive),–
CC(C)=CCOc1ccc(/C=C/C(=O)c2ccc(OCC=C(C)C)cc2OCC(=O)O)cc1,4.28% [at 42.5 µM] (inactive),–
Clc1ccc2n[nH]nc2c1,1.92% (inactive),–
c1ccc(CSCc2ccccc2)cc1,-5.71% (inactive),–

# From PubChem BioAssay (Tox21)
